Screening data (PubChem)
Only some compounds are listed: those with a hit (about 0.59% of all), similar ones and a draw of the others.
Vif-APOBEC3F blk: blocks the Vif interaction with APOBEC3F | HeLa A3F-eYFP + Vif (tagged APOBEC3F with the HIV-1 protein that degrades it), YFP fluorescence increase | Potency, µM (series often up to 46.1 µM) | 390,000 compounds, 0.2% hits; also: nearly all actives have a fitted effect of over 65% in size
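HeLa cells stably expressing A3F-eYFP plus Vif, plated and incubated overnight at 37 deg C, then exposed to compounds overnight at 37 deg C. Blocked degradation read as raised yellow fluorescence (Ex 488/Em 500-530).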
PINK1 modulator: changes PINK1 expression; PINK1 immunofluorescence, high-content cytometry, 24 h; Potency, µM (doses to about 76.6 µM), hits mostly activators; 410,000 compounds, 0.2% hits; AID 624263; active = well fitted activation curve with a large enough effect; inconclusive = small, poorly fitted or top-dose-only effect; cell line not stated here; also: nearly all actives have a fitted effect of over 65% in size
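PINK1 protein, normally rapidly degraded, was detected by immunofluorescence after 24 hour compound treatment of a stable cell line. Titration data (5 concentrations) came from laser-scanning cytometry, with CCCP-treated wells as controls.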
Vif-APOBEC3G blk: Vif-A3G binding inhibition | HeLa A3G-eYFP + Vif (tagged APOBEC3G with the HIV-1 protein that degrades it), YFP fluorescence, overnight | Potency, µM (series often up to 46.1 µM), usual class: inhibitors | Q9HC16 | AID 602310 | 410,000 compounds, 0.076% hits; also: nearly all actives have a fitted effect of over 60% in size
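Read-out is eYFP fluorescence (Ex 488/Em 500-530) from Vif-expressing HeLa A3G-eYFP cells; more signal means A3G escaped Vif-mediated degradation. Cells plated overnight, compound pinned in, incubated overnight at 37 deg C.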
mIDH1 inhibitor: inhibitors of human mutant IDH1 R132H. IDH1-R132H enzyme, NADPH consumption, diaphorase/resazurin fluorescence. Potency, µM (top dose mostly 76.6 µM), hits mostly inhibitors. 390,000 compounds, 0.093% hits; also: nearly all actives have a fitted effect of over 65% in size
Target sequence (O75874 whole entry R132H, stated change not applied): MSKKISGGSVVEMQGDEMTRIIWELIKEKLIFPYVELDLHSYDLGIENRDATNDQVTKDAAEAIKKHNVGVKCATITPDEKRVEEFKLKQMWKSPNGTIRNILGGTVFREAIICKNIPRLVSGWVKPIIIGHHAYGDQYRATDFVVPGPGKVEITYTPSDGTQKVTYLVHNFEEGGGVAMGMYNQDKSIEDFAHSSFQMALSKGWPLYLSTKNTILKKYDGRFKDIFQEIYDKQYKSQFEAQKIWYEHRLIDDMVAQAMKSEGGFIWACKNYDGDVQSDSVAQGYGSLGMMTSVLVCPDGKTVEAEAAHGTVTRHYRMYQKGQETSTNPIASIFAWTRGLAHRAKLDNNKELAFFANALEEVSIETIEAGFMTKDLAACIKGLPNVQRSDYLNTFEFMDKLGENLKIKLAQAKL
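IDH1-R132H (0.5 ug/mL dispensed) in pH 7.5 Tris buffer was preincubated 30 min with compound, then given a substrate mix of 0.016 mM NADPH and 2 mM alpha-KG for 80 min at room temperature; remaining NADPH was read by diaphorase/resazurin fluorescence.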
LDHA inh: LDHA (human) enzyme inhibition; P00338; purified LDHA, NADH/diaphorase-resazurin fluorescence; hits give low values; activity change, % (values are at about 110 or 230 µM); 480,000 compounds, 0.15% hits; AID 1347041; in the data active = activity change below about -30%; inconclusive = mostly about -25% to -30%
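Enzyme activity of human lactate dehydrogenase 5 (2 nM; 0.06 mM NADH, 0.2 mM pyruvate, 5 min, RT) is measured via a resazurin/diaphorase fluorescence readout of residual NADH.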
PTHR1 agonist: activates the human parathyroid hormone receptor PTHR1; Q03431; HEK293 GP2 PTHR1 cells, GloSensor cAMP luminescence, 1 h; Potency, µM (series often up to 115 µM), most hits filed as activators; 410,000 compounds, 0.075% hits; AID 743266; also: nearly all actives have a fitted effect of over 55% in size
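HEK-293-derived GP2 cells expressing PTHR1 and a GloSensor cAMP reporter, 3,000/well, plated overnight, given luciferin plus IBMX (each 0.5 mM as added) for 1 h at 37 °C, then compound for 1 h at 37 °C. Luminescence was read after 15 min at room temperature.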
Hits are given with their value; i = inactive; ? = inconclusive; nt = no result shown; ! = a repeat was not active. Unless noted, calls follow the shape of the dose curve; as a rule, active = well fitted curve in the direction sought with a large enough effect; inconclusive = small, poorly fitted or top-dose-only effect, or another doubt; inactive = no such curve, though single readings can be large; an effect the other way counts as inactive or inconclusive.

SMILES	Vif-APOBEC3F blk	PINK1 modulator	Vif-APOBEC3G blk	mIDH1 inhibitor	LDHA inh	PTHR1 agonist
O=C(CSc1ccc2ccccc2c1)Nc1ccncc1	i	13µM	i	i	i	i
Cc1noc(NS(=O)(=O)c2ccc(NC(=O)c3nn(-c4ccc(F)cc4)ccc3=O)cc2)c1C	i	i	i	i	i	i
COc1ccc(-n2c(O)c(/C=N/NS(=O)(=O)c3ccc(C)cc3)c3ccccc3c2=O)cc1OC	5.01µM	i	?	i	i	i
Cc1cccc(N(C(=O)c2sc(C)nc2C)C(C(=O)NCc2ccco2)c2ccccc2)c1 (stereo not drawn)	i	i	i	i	i	i
CCC(/C=C1\Sc2ccc(OC)cc2N1CCO)=C\c1sc2ccc(OC)cc2[n+]1CCO	i	14µM	i	i	i	i
N#Cc1cc2c(nc1N1CCN(C(C(=O)O)c3c[nH]c4cc(Cl)ccc34)CC1)CCCC2 (stereo not drawn)	nt	nt	nt	nt	i	nt
CN(C)CCNc1ccc2ncn3c4ccc(O)cc4c(=O)c1c23	25µM	i	?	i	i	i
Cc1ccc(C(=O)Nc2ncc([N+](=O)[O-])s2)cc1	i	35µM	i	i	i	i
Cc1ccc(-c2cc(C(=O)NC(C)CCc3ccccc3)c3cc(Br)ccc3n2)cc1 (stereo not drawn)	nt	nt	nt	nt	i	nt
Cc1ccc(C)c(NC(=O)Cn2c(-c3nonc3N)nc3ccccc32)c1	i	i	i	i	-33!	i
O=C(Nc1sc2c(c1C(=O)O)CCCC2)c1cccs1	i	nt	i	i	i	i
COc1ccc2nc(SCC(=O)N3CC(=O)Nc4ccccc43)c(C#N)cc2c1	22.4µM	i	10µM	i	i	i
O=C(Nc1ccc(Cl)c(Cl)c1)Nc1nnc(CSc2ccccc2)s1	i	10µM	i	i	i	i
CN1CCc2c(sc3c2C(=O)NC(c2ccco2)N3)C1 (stereo not drawn)	i	?	i	i	i	i
COc1cc(/C=C2\SC(=S)N(CCC(=O)Nc3ccccn3)C2=O)cc(OC)c1OC	25µM	i	i	i	i	i
CN(CC1COc2ccccc2O1)S(=O)(=O)N1CCOCC1 (stereo not drawn)	nt	nt	nt	nt	i	nt
O=C(Cn1ccc2ccccc21)Nc1ccc2c(c1)OCO2	i	i	i	i	-36!	i
CN(C)c1ccc(/C=C/c2ccnc3ccccc23)cc1O	nt	i	11µM	nt	i	nt
CCN(C(=O)c1cc2c(=O)[nH]c3ccc(C)cc3c2s1)c1ccc(F)cc1	i	i	i	i	i	i
N#CC1=C(N)N2C(=C(C#N)C1c1cccc(Br)c1)Nc1ccccc12 (stereo not drawn)	?	3.2µM	i	i	i	i
CCC1(C)Cc2c(sc3nnn(CC(=O)Nc4cccc5ccccc45)c(=O)c23)CO1 (stereo not drawn)	i	?	i	i	i	?
CCOC(=O)COc1ccc2c(=O)c(Oc3ccccc3Br)coc2c1	nt	nt	nt	nt	i	nt
COc1cccc(C2C3CN(C)CC=C3C(C#N)=C(N)C2(C#N)C#N)c1OC (stereo not drawn)	i	35µM	i	i	i	i
CC(C)NC(=S)N/N=C/c1sc(N2CCCCC2)nc1-c1cccs1	11µM	i	?	i	i	i
O=C(CN1CCCCC1)c1c[nH]c2ccccc12	i	i	i	i	i	i
SMILES	Vif-APOBEC3F blk	PINK1 modulator	Vif-APOBEC3G blk	mIDH1 inhibitor	LDHA inh	PTHR1 agonist
N#CC(C#N)=C1C=C2C=C(N3CCCCCC3)CCC2CC1 (stereo not drawn)	?	11µM	i	i	i	i
COc1cc(C(=O)Nc2nccs2)ccc1OCc1c(C)noc1C	i	11.2µM	i	i	i	i
O=C1/C(=C/c2cccs2)CSc2ccccc21	nt	nt	nt	nt	i	nt
CN1CCc2c(sc3c2C(=O)NC(c2ccc(-c4ccc(Cl)cc4)o2)N3)C1 (stereo not drawn)	28µM	i	?	i	i	i
COc1cccc(OC)c1C(=O)Nc1ccc(-c2nc3ccc(C)cc3o2)cc1	nt	nt	nt	nt	i	nt
Nc1ccc(C(=O)c2ccc(Cl)cc2)cc1	nt	nt	nt	nt	i	nt
c1ccc2c(Nc3ccc4c(c3)OCCO4)c3c(nc2c1)CCC3	i	39.8µM	i	i	i	i
Cn1c(=O)c2c(ncn2CC(=O)NC(=O)NC2CCCC2)n(C)c1=O	nt	nt	nt	nt	-33.8	nt
CN1C(=O)/C(=C/c2ccccc2OCc2ccc(F)cc2)N(C)C1=S	3.5µM	?	i	i	i	i
O=C(N/N=C/c1sc(=O)n(Cc2ccc(Br)cc2)c1Cl)c1ccco1	?	i	?	i	-46	i
COc1ccccc1Nc1nnc(SCC(=O)NC(=O)Nc2ccc3c(c2)OCCO3)s1	i	11µM	i	i	i	i
